# Inconclusive results are not listed. Entries that show only a call come without a potency. The source made the active and inactive calls. Calls come from the whole dose curve; as a rule, active = well fitted curve in the direction sought with a large enough effect; inconclusive = small, poorly fitted or top-dose-only effect, or another doubt; inactive = no such curve, though single readings can be large; an effect the other way counts as inactive or inconclusive.
# Assay: Quantitative High-Throughput drug screen in 47 multiple myeloma cell lines against the NCATS MIPE library collection: JIM3_ECACC cell viability assay (AID 1918963; note: nearly all actives have a fitted effect of over 35% in size)
# Conditions: JIM3 myeloma viability, CellTiter-Glo ATP, 48 h; series mostly up to 45.8 µM
# Outline: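 Myeloma cells (500 per well) were exposed to MIPE 4.0 compounds by pin transfer and incubated 48 hours at 37C, 5% CO2. Viability was read as ATP by CellTiter-Glo luminescence, normalised to DMSO (100%) and media-only (0%) wells.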
row,Compound,Potency
1,Cn1c(CCCC(=O)O)nc2cc(N(CCCl)CCCl)ccc21,inactive
2,Cc1cccc(C)c1NC(=O)CN1CCCC1=O,inactive
3,O=c1[nH]c2ccccc2n1CCCN1CCC(n2c(=O)[nH]c3cc(Cl)ccc32)CC1,inactive

# Assay: Quantitative High-Throughput drug screen in 47 multiple myeloma cell lines against the NCATS MIPE library collection: INA6_PLB cell viability assay (AID 1918965; note: nearly all actives have a fitted effect of over 55% in size; note: potency is the fitted concentration of half-maximal effect)
# Conditions: INA6 myeloma viability, CellTiter-Glo ATP luminescence, 48 h; series mostly up to 45.8 µM
# Outline: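 CellTiter-Glo ATP luminescence gave viability after 48 h compound treatment at 37C of 500 multiple myeloma cells per well. Normalisation used DMSO-only wells as 100% and media-only wells as 0% viability; primary qHTS of approved and investigational drugs.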
row,Compound,Potency
1,Cn1c(CCCC(=O)O)nc2cc(N(CCCl)CCCl)ccc21,18.7 µM (active)
2,Cc1cccc(C)c1NC(=O)CN1CCCC1=O,inactive
3,O=c1[nH]c2ccccc2n1CCCN1CCC(n2c(=O)[nH]c3cc(Cl)ccc32)CC1,18.7 µM (active)

# Source: PubChem BioAssay (NCATS)
